TDP1 cell noCPT = qHTS for Inhibitors of human tyrosyl-DNA phosphodiesterase 1 (TDP1): qHTS in cells in absence of CPT; Potency, µM (highest dose often 46.2 µM), inactives show top-dose activity change, negative = growth inhibition, actives largely listed as inhibitors; AID 686978, 2013; actives 15% (n = 420,000); DT40 Tdp1-/- hTDP1 cells, no CPT, ATP luminescence, 48 h; also: nearly all actives have a fitted effect of over 55% in size
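Chicken DT40 Tdp1-/- cells complemented with human TDP1, screened without camptothecin (DMSO vehicle only), 400 cells/well. Compounds pin-transferred, cells incubated at 37 °C for at least 48 hr. Growth read as ATP-dependent luminescence (CellTiter-Glo, 30 min at RT).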
DT40 TDP1 CPT = qHTS for Inhibitors of human tyrosyl-DNA phosphodiesterase 1 (TDP1): qHTS in cells in presence of CPT | chicken DT40 Tdp1-/-;hTDP1 cells + 20 nM CPT, ATP luminescence, 48 h | Potency, µM (top dose mostly 46.2 µM), for inactives: at the highest dose activity change, negative = growth inhibition, usual class: inhibitors | actives 12% (n = 420,000); also: nearly all actives have a fitted effect of over 55% in size
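Cell growth measured by CellTiter-Glo luminescence after a minimum 48 h, 37 C compound exposure with 20 nM CPT in Tdp1-knockout DT40 cells stably expressing hTDP1, seeded 400/well; qHTS titration format.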
ALOX12 inh = Primary qHTS assay for inhibitors of human arachidonate 12S-lipoxygenase (ALOX12): Round 2; purified 12hLO, xylenol orange hydroperoxide absorbance; actives 1.1% (n = 580,000); Potency, µM (doses to about 108 µM), without a hit: at the top dose activity change, negative = inhibition, actives largely listed as inhibitors
Target sequence (P18054 whole entry, looked up): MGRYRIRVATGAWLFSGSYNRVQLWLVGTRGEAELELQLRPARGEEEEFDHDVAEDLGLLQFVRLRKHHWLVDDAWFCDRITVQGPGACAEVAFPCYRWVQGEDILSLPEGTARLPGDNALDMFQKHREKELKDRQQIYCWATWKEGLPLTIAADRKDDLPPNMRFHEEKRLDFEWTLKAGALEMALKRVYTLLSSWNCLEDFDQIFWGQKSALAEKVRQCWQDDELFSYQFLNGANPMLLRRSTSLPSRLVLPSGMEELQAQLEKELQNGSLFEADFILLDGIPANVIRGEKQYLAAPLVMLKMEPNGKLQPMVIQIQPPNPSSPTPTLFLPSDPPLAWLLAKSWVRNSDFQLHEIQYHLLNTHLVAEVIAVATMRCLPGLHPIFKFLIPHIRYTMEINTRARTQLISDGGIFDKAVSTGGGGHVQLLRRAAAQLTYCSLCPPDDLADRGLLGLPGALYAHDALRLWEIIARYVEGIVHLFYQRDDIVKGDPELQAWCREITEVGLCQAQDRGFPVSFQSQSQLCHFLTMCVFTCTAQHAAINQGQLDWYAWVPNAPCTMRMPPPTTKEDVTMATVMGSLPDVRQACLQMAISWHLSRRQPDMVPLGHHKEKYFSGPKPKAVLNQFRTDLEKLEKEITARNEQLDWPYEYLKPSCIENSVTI
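Hydroperoxide product was detected by ferrous iron/xylenol orange as the 573 to 405 nm absorbance ratio. Arachidonic acid at 40 uM (final) was turned over for 30 min at room temperature by 150 nM human 12hLO, pH 7.0 Hepes buffer, after 15 min compound preincubation.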
ELG1 DNA repair = qHTS screen for small molecules that inhibit ELG1-dependent DNA repair in human embryonic kidney (HEK293T) cells expressing luciferase-tagged ELG1; HEK293T ELG1-luciferase reporter, luminescence, 16 h; DNA damage induced by 5-fluorouridine; Potency, µM (top dose mostly 46.1 µM), for the others: at the top dose activity change, negative = inhibition, actives largely listed as inhibitors; actives 2.3% (n = 330,000); also: nearly all actives have a fitted effect of over 55% in size
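Luminescence from the luciferase reporter, measured 30 min after ONE-Glo reagent at room temperature, was the read-out. Beforehand, 2,000 cells per well were exposed for 16 hr at 37 °C to 5-fluorouridine together with compound or vehicle.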
RORg inh = qHTS for inhibitors of ROR gamma transcriptional activity; Nuclear receptor ROR-gamma (Mus musculus), P51450; Drosophila S2 Gal4-RORgamma UAS-luciferase reporter, 20 h; Potency, µM (top dose mostly 53.6 µM), inactives show at the highest dose activity change, negative = inhibition, most hits filed as inhibitors; actives 5.4% (n = 310,000); AID 2551, 2010; also: nearly all actives have a fitted effect of over 60% in size
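Luciferase reporter read in Schneider cells carrying Gal4-RORγ (mouse) and UAS-Photinus luciferase; cells given compound 1 h before 700 uM copper sulfate induction, then incubated 20 h at ambient temperature.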
Gal4-VP16 FLuc = VP16 counterscreen qHTS for inhibitors of ROR gamma transcriptional activity; Drosophila S2 Gal4-VP16 UAS-luciferase, luminescence, 20 h; Potency, µM (top dose mostly 53.6 µM), for the others: top-dose activity, negative = inhibition, usual class: inhibitors; actives 3.5% (n = 310,000); AID 2546, 2010;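 also: Gal4-VP16 expression switched on by copper sulfate through the metallothionein promoter; nearly all actives have a fitted effect of over 50% in size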
An asterisk follows results filed as active; ? = inconclusive; . = no result shown; [ ] = remark or other dose. An excerpt weighted towards active compounds, which were near 15% of everything screened. Calls follow the shape of the dose curve; as a rule, active = well fitted curve in the direction sought with a large enough effect; inconclusive = small, poorly fitted or top-dose-only effect, or another doubt; inactive = no such curve, though single readings can be large; an effect the other way counts as inactive or inconclusive. % is scaled to controls: 0 for no effect and ±100 for the full control effect; potency is read from the fitted curve at half-maximal effect.

SMILES	TDP1 cell noCPT	DT40 TDP1 CPT	ALOX12 inh	ELG1 DNA repair	RORg inh	Gal4-VP16 FLuc
CC(C)CCN(Cc1ccco1)C(=O)c1cc2c(s1)-c1ccccc1OC2	.	.	0.0%	.	.	.
COc1ccc(-c2nc3c(c(=O)[nH]2)CCN(C(=O)c2ccc(OC)nc2)C3)cc1	.	.	26.6%	.	.	.
CC(=O)Nc1ccc(S(=O)(=O)Nc2cc3c(cc2SC2CCCCC2)n(C)c(=O)n3C)cc1	.	.	-6.6%	.	.	.
CCC(CC)C(=O)O	.	.	0.6%[176 µM]	.	.	.
Cc1ccc2nc(NC(=O)C3CCN(c4ncnc5sc(C)c(C)c45)CC3)sc2c1	?	13µM*	.	0.0%	27.8%	-6.3%
CC(=O)Nc1ccc(NC(=O)COC(=O)c2cc(=O)[nH]c3ccccc23)cc1	.	.	4.2%	.	.	.
O=C(NCc1ccc(Cn2cccn2)cc1)c1cn[nH]c1-c1ccccc1	.	.	-66.4%	.	.	.
CC1CC2(CCCCC2)Nc2ccc3ccccc3c21 (configuration not stated)	?	20.6µM*	?	-3.2%	?	-1.5%
COCCn1c(SCC(=O)Nc2cc(C)on2)nc2ccccc2c1=O	?	-8.8%	3.9%	?	.	.
O=C(CCc1ccccc1)N1CCNc2cnc(Nc3cccnc3)nc2C1	.	.	9.1%[176 µM]	.	.	.
Cc1ccc(C(=O)Nc2ccc3ncnc(N4CCCC4)c3c2)s1	.	.	16.5%	.	.	.
C#CCN(C[C@H]1[C@H](OC(=O)NC2CC2)[C@H](OC(=O)NC2CC2)C[C@@H](C(=O)OC)[C@H]1C(=O)OC)S(=O)(=O)c1ccc(C)cc1	?	-28.0%	3.7%	.	.	.
O=C(CSc1nc2ccccc2c(=O)n1-c1ccc(F)cc1F)Nc1ccc(N2CCOCC2)cc1	20.6µM*	23.1µM*	10.3%	-14.5%	?	3.8%
CCOC(=O)c1c(C)[nH]c(C(=O)COC(=O)[C@H](C)N2C(=O)C3CCCCC3C2=O)c1C (some centres not stated)	25.9µM*	?	9.3%	.	.	.
COc1ccc(-c2nc(CC(=O)NC3CCN(Cc4ccccc4)CC3)cs2)cc1	.	.	55.8%	.	.	.
O=C1CCCc2[nH]c3cccc(/C(=C/c4ccccc4)c4ccccc4)c3c21	18.4µM*	?	-9.5%	-2.5%	-18.7%	-2.9%
COc1ccccc1OCCCC(=O)NC(C)c1ccccc1 (configuration not stated)	-20.6%	-14.5%	16.2%	3.6%	13.2%	-8.4%
Cc1ncsc1CCC(=O)N1CCCC(Nc2ccc(F)c(F)c2)C1 (configuration not stated)	?	13µM*	12.0%	-6.9%	38.7%	2.9%
Cc1ccc(Nc2n[nH]nc2C(=O)Nc2ccc(C)c(Cl)c2)cc1	.	.	12.9%	.	.	.
C=CCC1(CO)CCCN(CCS(=O)(=O)c2ccccc2)C1 (configuration not stated)	.	.	-8.9%	.	.	.
O=C1CC(c2ccccc2)N(C(=O)CNC(=O)C2CCOCC2)CCCCCN1 (configuration not stated)	.	.	-2.5%	.	.	.
O=C(/C=C/c1ccccc1)CC(=O)c1ccccc1O	18.4µM*	?	1.3%	?	?	11.2µM*
CC(=O)Nc1ccc(-c2cc(NC(C)=O)n(-c3ccccc3)n2)cc1	-11.7%	-0.2%	0.0%	13.0%	6.2%	-1.0%
CN(/C=C/C(=O)/C=C/N(C)c1ccccc1)c1ccccc1	.	.	15.8µM*	.	.	.
CCOC(=O)c1c(C)[nH]c(C(=O)COC(=O)c2[nH]c(C)c(C(C)=O)c2C)c1C	5.17µM*	4.61µM*	-5.9%	?	6.1%	1.5%
SMILES	TDP1 cell noCPT	DT40 TDP1 CPT	ALOX12 inh	ELG1 DNA repair	RORg inh	Gal4-VP16 FLuc
Cc1ccc(-c2noc([C@@H]3C[C@H](NC(=O)CC(C)(C)CC(=O)O)CN3C)n2)cc1	.	.	11.1%[176 µM]	.	.	.
CC(C)C(N)c1csc(Nc2cc(Oc3ccccc3)ncn2)n1 (configuration not stated)	?	?	34.0%	.	.	.
COc1ccc(C)cc1NC(=O)CSc1ccc(-c2sc(C)nc2C)nn1	?	13µM*	20.1%	-17.5%	25.2%	-1.7%
Cc1ccccc1-n1nc(C)c2cc(C(=O)N3CCN(S(=O)(=O)c4ccc(F)cc4)CC3)sc21	17.8µM*	10µM*	12.8%	?	-11.6%	-10.4%
CC(NC(=O)c1cccc2ccccc12)C1CC2CCC1C2 (configuration not stated)	.	.	2.6%	.	.	.
Cc1cc2cc(CN(C(=O)C3CC3)C3CCCC3)c3nnnn3c2cc1C	20.6µM*	?	0.0%	-0.6%	-19.0%	-12.3%
Fc1ccc(C2Cn3nnc(-c4nc(-c5cccc(Cl)c5)no4)c3CO2)cc1 (configuration not stated)	.	.	20.1%	.	.	.
CC(=O)NC(Cc1ccc(Cl)cc1)C(=O)NCC(N)C(=O)c1ccccc1 (configuration not stated)	?	15.8µM*	.	.	.	.
CCOc1ccc2c(c1)cc(C(=O)Nc1cccc(F)c1)n2C	.	.	-15.2%	.	.	.
CC(C)NC(=O)N[C@H]1C[C@@H](Cc2cc(CN3CCN(c4ccccc4)CC3)on2)C1(C)C	.	.	-4.3%	.	.	.
CC(C)C(N)c1csc(Nc2ccccn2)n1 (configuration not stated)	-19.2%	8.2%	17.9%	.	.	.
O=C(CSc1nc(N2CCOCC2)nc(N2CCOCC2)n1)Nc1cccc(C(F)(F)F)c1	?	-25.0%	78.9%	-1.3%	-2.7%	0.7%
COc1ccccc1N1CCN(C(=O)c2ccc(CS(=O)c3ccccc3C)o2)CC1 (configuration not stated)	13µM*	11.6µM*	-17.1%	.	.	.
CCCCCCSc1ccc([C@H]2N[C@@](CC(C)C)(C(=O)OC)[C@H]3C(=O)N(C)C(=O)[C@@H]23)cc1OC	18.4µM*	?	-9.1%	?	.	.
O=C(NCCCN1CCN(c2ccccc2)CC1)c1ccc2nc(Cc3ccccc3)oc2c1	8.2µM*	11.6µM*	?	.	.	.
O=C1NC(=S)SC1=Cc1ccc(Cl)cc1	20.6µM*	?	22.4µM*	.	.	.
O=C1CCCC/C=C\C[C@H](CC(=O)N(CCO)Cc2ccccc2)C(=O)N[C@@H](c2ccccc2)CO1	-21.9%	?	9.8%	-4.4%	.	.
COc1cc2c(cc1OC)C(c1cc(Br)ccc1F)N(C(=O)CCl)CC2 (configuration not stated)	1.64µM*	1.46µM*	15.8µM*	-3.2%	7.94µM*	?
